Experimental data taken from publication PMC7862700, “An all-to-all approach to the identification of sequence-specific readers for epigenetic DNA modifications on cytosine”.

How the values were obtained:
Assay in all cases: DAPPL (digital affinity profiling via proximity ligation, sequencing); 10 mM Tris-HCl pH 7.5, 50 mM NaCl, 1 mM DTT, 4% glycerol, room temperature, 30 min; GST-TFs on glutathione beads, 16-mer random dsDNA library, 0.1% formaldehyde crosslink after washing; high values mean tight binding
FLI1 = target: T1, FLI1 (Homo sapiens, UniProt Q01543 1-452); details: protein: recombinant; tags: N-terminal GST; dsDNA, one strand shown
T1 sequence: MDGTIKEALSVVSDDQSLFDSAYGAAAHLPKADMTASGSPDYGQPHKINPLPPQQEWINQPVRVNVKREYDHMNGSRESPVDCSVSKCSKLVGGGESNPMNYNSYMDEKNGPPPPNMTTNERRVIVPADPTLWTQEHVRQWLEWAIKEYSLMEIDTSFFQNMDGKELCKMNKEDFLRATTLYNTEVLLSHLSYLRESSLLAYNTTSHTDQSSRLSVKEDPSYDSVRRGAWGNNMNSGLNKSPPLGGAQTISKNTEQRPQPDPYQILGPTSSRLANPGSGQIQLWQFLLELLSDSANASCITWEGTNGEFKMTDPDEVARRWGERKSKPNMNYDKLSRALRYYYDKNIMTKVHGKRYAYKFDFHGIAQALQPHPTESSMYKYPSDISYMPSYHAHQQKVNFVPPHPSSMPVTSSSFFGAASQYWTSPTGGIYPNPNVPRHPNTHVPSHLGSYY
Procedure, shortened: (§1)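 A tag-only sample was pooled with DNA-barcoded human transcription factors that had been expressed in yeast as GST fusions and captured on glutathione beads. The pools were incubated for 30 min at room temperature with 200 nmole of a random double-stranded 16-mer DNA library in Tris/NaCl/DTT/glycerol buffer, then washed, crosslinked with 0.1% formaldehyde, proximity-ligated (BsaI/T4 ligase, 1 h, 37 °C), PCR-amplified and sequenced on an Illumina NextSeq500. Binding signal is each hexamer's read frequency for a factor divided by its frequency for the tag-only sample.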

ELK1 = target: T2, ELK1 (Homo sapiens, UniProt P19419 1-428); details: protein: recombinant; tags: N-terminal GST; dsDNA, one strand shown
T2 sequence: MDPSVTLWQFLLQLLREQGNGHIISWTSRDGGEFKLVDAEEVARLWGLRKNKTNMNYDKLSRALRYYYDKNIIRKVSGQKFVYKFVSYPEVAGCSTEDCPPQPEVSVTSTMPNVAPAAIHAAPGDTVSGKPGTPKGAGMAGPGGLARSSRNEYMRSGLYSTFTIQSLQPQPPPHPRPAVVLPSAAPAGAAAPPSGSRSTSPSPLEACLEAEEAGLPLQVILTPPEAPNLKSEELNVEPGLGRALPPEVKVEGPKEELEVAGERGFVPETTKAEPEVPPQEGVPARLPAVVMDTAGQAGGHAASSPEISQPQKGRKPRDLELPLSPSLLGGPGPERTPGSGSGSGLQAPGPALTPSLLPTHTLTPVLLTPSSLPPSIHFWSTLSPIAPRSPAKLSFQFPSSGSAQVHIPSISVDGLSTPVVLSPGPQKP
Procedure, shortened: as §1

GABPA = target: T3, GABPA (Homo sapiens, UniProt Q06546 1-454); details: protein: recombinant; tags: N-terminal GST; dsDNA, one strand shown
T3 sequence: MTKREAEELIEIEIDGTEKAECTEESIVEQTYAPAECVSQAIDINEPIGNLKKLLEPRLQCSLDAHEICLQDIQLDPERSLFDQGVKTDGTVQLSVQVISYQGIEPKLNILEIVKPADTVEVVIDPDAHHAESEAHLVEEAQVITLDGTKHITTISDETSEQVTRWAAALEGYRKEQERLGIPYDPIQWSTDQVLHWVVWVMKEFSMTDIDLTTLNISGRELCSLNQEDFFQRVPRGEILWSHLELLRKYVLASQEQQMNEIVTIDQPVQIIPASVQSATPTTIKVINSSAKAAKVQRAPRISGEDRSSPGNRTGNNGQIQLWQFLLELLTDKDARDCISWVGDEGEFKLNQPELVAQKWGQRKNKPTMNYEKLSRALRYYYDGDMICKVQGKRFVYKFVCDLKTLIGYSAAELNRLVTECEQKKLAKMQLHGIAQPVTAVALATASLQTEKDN
Procedure, shortened: as §1

ERG = target: T4, ERG (Homo sapiens, UniProt P11308 1-479); details: protein: recombinant; tags: N-terminal GST; dsDNA, one strand shown
T4 sequence: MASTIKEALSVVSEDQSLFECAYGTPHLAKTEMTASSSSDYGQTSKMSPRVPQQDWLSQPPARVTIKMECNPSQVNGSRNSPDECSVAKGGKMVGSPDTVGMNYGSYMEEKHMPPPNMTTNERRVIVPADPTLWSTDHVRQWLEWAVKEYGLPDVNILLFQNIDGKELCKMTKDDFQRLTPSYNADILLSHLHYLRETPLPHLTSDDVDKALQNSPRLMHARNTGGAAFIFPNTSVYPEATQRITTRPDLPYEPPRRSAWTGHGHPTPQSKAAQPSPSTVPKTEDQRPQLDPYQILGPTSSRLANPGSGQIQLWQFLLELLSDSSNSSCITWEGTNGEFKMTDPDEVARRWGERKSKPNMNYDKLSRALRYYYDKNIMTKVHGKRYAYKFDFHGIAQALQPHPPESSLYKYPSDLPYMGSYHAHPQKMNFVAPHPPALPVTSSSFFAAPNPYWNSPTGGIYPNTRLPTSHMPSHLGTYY
Procedure, shortened: as §1

ELF1 = ELF1 (Homo sapiens, UniProt P32519 1-619); details: protein: recombinant; tags: N-terminal GST; dsDNA, one strand shown
ELF1, sequence (P32519 whole entry): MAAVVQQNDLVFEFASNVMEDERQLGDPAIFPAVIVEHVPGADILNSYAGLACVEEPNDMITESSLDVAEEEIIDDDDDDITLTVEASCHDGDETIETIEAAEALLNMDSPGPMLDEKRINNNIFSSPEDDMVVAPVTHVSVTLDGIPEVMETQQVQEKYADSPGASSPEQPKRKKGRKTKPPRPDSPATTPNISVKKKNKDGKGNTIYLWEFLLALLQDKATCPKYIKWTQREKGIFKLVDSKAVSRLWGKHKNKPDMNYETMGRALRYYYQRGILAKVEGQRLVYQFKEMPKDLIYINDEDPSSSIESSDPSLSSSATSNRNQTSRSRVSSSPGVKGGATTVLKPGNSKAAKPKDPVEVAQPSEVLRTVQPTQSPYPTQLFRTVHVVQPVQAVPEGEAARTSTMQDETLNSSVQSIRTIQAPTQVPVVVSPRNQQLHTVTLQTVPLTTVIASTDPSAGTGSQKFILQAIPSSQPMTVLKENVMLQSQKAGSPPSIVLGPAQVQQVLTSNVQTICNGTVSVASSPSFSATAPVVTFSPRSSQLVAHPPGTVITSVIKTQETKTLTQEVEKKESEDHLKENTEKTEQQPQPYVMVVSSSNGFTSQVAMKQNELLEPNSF
Procedure, shortened: as §1

EHF = target: T5, EHF (Homo sapiens, UniProt Q9NZC4 1-300); details: protein: recombinant; tags: N-terminal GST; dsDNA, one strand shown
T5 sequence: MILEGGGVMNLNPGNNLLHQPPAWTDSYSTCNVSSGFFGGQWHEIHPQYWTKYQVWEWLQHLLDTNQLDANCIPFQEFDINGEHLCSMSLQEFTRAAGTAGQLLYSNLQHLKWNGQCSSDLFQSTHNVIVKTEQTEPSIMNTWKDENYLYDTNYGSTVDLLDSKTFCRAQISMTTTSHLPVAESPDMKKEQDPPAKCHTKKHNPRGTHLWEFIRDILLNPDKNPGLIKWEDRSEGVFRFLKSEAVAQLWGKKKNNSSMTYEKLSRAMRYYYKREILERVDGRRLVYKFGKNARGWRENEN
Procedure, shortened: as §1

SPI1 = SPI1 (Homo sapiens, UniProt P17947 1-270); details: protein: recombinant; tags: N-terminal GST; dsDNA, one strand shown
Procedure, shortened: as §1

SPIB = SPIB (Homo sapiens, UniProt Q01892 1-262); details: protein: recombinant; tags: N-terminal GST; dsDNA, one strand shown
SPIB, sequence (Q01892 whole entry): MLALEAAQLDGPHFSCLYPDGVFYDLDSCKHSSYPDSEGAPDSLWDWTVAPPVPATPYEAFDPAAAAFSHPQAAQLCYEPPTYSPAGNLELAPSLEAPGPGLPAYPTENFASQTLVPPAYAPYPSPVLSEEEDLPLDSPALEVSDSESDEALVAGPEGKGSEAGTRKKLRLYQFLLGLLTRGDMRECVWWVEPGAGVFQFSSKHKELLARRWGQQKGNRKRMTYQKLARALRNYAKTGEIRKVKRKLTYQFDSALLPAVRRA
Procedure, shortened: as §1

ELK3 = target: T6, ELK3 (Homo sapiens, UniProt P41970 1-407); details: protein: recombinant; tags: N-terminal GST; dsDNA, one strand shown
T6 sequence: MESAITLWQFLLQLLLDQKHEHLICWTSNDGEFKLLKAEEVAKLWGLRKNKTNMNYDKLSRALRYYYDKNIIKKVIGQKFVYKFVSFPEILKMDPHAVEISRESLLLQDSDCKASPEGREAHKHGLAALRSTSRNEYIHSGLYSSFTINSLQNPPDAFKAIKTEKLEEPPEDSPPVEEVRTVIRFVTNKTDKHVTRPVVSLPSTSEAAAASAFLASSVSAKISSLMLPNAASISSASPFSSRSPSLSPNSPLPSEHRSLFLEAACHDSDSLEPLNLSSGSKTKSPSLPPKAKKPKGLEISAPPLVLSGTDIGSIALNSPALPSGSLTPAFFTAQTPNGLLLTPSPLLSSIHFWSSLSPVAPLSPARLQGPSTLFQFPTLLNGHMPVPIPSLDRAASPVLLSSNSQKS
Procedure, shortened: as §1

FEV = target: T7, FEV (Homo sapiens, UniProt Q99581 1-238); details: protein: recombinant; tags: N-terminal GST; dsDNA, one strand shown
T7 sequence: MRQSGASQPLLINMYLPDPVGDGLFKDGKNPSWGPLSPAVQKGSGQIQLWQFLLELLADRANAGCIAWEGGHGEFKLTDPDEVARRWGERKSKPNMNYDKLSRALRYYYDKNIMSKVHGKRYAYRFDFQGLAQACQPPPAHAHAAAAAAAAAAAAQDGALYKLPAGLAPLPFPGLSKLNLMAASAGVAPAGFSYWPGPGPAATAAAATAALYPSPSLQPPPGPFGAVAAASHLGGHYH
Procedure, shortened: as §1

ETV5 = ETV5 (Homo sapiens, UniProt P41161 1-510); details: protein: recombinant; tags: N-terminal GST; dsDNA, one strand shown
ETV5, sequence (P41161 whole entry): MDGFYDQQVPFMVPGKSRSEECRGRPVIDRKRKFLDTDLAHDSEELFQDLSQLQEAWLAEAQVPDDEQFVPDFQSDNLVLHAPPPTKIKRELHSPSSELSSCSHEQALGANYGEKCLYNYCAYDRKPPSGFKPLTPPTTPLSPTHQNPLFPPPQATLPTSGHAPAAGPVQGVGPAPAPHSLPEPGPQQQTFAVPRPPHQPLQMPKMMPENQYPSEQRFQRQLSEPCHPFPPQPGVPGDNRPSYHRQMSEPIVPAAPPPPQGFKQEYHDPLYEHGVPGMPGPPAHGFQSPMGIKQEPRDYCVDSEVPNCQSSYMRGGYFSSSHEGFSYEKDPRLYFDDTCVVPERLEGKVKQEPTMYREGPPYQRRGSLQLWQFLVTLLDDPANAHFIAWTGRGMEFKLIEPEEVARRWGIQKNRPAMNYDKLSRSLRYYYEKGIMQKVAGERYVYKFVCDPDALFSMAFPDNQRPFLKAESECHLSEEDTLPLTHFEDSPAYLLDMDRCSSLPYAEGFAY
Procedure, shortened: as §1

HSF1 = HSF1 (Homo sapiens, UniProt Q00613 1-529); details: protein: recombinant; tags: N-terminal GST; chain copies: 3; dsDNA, one strand shown
HSF1, sequence (Q00613 whole entry): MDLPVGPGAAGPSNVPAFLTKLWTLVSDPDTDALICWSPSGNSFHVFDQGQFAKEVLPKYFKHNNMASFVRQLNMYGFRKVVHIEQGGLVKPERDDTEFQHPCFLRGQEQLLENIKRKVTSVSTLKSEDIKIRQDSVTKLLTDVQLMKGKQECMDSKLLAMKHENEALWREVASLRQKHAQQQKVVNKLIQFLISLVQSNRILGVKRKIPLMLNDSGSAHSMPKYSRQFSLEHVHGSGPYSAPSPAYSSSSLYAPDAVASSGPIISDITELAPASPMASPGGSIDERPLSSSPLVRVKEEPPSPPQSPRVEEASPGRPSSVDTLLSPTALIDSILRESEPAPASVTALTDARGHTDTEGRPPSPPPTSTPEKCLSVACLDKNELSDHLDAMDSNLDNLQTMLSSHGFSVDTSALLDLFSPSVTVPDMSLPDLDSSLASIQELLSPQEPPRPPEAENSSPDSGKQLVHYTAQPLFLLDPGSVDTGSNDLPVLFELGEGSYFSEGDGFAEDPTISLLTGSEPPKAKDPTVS
Procedure, shortened: as §1

SPIC = target: T8, SPIC (Homo sapiens, UniProt Q8N5J4 1-248); details: protein: recombinant; tags: N-terminal GST; dsDNA, one strand shown
T8 sequence: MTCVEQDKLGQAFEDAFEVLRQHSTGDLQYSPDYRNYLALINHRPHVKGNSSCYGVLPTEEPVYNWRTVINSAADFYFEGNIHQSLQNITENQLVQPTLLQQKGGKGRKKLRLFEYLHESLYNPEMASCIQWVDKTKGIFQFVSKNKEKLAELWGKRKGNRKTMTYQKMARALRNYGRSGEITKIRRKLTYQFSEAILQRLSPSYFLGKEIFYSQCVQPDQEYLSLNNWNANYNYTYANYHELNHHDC
Procedure, shortened: as §1

ELF4 = ELF4 (Homo sapiens, UniProt Q99607 1-663); details: protein: recombinant; tags: N-terminal GST; dsDNA, one strand shown
ELF4, sequence (Q99607 whole entry): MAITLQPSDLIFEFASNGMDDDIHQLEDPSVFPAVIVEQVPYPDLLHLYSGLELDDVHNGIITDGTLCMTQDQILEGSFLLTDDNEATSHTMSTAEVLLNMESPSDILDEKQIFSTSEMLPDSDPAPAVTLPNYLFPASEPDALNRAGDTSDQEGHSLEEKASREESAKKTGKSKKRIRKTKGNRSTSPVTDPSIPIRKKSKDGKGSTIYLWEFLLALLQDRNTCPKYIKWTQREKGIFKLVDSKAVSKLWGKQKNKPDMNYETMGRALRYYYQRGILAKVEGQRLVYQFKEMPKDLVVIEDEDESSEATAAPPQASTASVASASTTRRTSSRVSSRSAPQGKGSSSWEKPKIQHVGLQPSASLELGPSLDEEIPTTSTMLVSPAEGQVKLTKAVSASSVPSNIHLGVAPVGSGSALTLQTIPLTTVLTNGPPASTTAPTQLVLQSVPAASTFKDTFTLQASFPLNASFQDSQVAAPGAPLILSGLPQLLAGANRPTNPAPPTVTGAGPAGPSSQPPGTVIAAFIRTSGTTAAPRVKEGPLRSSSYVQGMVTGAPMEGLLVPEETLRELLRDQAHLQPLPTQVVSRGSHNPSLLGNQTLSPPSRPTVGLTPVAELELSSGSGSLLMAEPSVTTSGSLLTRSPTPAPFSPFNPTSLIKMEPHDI
Procedure, shortened: as §1

ELK4 = target: T9, ELK4 (Homo sapiens, UniProt P28324-2 1-405); details: protein: recombinant; tags: N-terminal GST; dsDNA, one strand shown
T9 sequence: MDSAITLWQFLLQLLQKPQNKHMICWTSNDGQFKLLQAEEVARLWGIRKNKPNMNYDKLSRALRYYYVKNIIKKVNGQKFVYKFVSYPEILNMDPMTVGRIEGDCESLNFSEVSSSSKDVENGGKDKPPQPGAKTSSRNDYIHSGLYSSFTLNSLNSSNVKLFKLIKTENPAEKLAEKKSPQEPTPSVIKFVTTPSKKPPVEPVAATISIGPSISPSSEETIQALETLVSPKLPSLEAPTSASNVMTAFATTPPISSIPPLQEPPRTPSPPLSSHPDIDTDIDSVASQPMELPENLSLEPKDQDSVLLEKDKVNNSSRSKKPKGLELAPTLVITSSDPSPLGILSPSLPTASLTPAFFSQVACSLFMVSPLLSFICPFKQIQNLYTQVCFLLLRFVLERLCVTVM
Procedure, shortened: as §1

ETV2 = target: T10, ETV2 (Homo sapiens, UniProt O00321 1-342); details: protein: recombinant; tags: N-terminal GST; dsDNA, one strand shown
T10 sequence: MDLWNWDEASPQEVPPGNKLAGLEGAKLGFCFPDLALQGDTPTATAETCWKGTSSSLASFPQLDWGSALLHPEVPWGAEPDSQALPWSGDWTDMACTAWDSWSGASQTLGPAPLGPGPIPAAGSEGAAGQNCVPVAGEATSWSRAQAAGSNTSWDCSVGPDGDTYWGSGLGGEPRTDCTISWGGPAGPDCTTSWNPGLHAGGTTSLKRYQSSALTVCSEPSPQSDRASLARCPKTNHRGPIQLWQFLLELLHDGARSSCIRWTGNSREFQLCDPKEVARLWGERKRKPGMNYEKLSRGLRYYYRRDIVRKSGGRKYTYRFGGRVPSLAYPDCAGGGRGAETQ
Procedure, shortened: as §1

ELF3 = target: T11, ELF3 (Homo sapiens, UniProt P78545 1-371); details: protein: recombinant; tags: N-terminal GST; dsDNA, one strand shown
T11 sequence: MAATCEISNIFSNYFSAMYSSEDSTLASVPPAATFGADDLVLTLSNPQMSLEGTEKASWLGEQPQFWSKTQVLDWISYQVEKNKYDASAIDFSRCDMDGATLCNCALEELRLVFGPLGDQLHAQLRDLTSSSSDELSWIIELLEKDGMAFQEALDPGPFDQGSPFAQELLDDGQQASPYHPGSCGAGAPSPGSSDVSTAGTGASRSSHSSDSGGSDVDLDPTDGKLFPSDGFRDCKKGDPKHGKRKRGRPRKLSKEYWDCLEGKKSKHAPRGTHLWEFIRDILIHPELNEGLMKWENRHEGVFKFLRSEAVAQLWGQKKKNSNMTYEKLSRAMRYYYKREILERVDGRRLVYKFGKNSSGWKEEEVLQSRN
Procedure, shortened: as §1

CRX = CRX (Homo sapiens, UniProt O43186 1-299); details: protein: recombinant; tags: N-terminal GST; dsDNA, one strand shown
CRX, sequence (O43186 whole entry): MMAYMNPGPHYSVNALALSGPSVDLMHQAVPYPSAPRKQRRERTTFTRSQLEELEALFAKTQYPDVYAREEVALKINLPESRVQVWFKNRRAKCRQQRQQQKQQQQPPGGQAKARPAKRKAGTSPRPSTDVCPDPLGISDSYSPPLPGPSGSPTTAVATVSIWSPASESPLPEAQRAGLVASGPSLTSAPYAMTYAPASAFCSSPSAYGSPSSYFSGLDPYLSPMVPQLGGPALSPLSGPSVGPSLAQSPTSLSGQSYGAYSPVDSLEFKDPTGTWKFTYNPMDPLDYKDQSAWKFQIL
Procedure, shortened: as §1

ETV1 = ETV1 (Homo sapiens, UniProt P50549 1-477); details: protein: recombinant; tags: N-terminal GST; dsDNA, one strand shown
ETV1, sequence (P50549 whole entry): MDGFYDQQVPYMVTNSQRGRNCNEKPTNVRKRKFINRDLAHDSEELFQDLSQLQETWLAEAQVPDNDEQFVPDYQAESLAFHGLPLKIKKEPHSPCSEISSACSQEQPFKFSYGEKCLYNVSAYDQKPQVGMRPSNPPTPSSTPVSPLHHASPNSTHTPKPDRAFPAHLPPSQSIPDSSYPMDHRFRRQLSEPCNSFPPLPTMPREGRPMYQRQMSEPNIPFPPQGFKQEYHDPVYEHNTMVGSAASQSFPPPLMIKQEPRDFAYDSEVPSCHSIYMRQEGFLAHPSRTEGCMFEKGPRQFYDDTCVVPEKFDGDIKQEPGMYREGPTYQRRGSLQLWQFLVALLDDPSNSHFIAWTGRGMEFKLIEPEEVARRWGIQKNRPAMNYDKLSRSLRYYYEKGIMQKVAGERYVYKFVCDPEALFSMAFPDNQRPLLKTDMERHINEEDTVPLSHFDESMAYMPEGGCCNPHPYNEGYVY
Procedure, shortened: as §1

GTAATT
binding signal (FLI1): 1.23 fold enrichment (6-mer frequency, TF over GST control) | binding signal (ELK1): 1.1 fold enrichment (6-mer frequency, TF over GST control) | binding signal (GABPA): 1.19 fold enrichment (6-mer frequency, TF over GST control) | binding signal (ERG): 1.19 fold enrichment (6-mer frequency, TF over GST control) | binding signal (ELF1): 1.22 fold enrichment (6-mer frequency, TF over GST control) | binding signal (EHF): 1.21 fold enrichment (6-mer frequency, TF over GST control) | binding signal (SPI1): 1.25 fold enrichment (6-mer frequency, TF over GST control) | binding signal (SPIB): 1.23 fold enrichment (6-mer frequency, TF over GST control) | binding signal (ELK3): 1.29 fold enrichment (6-mer frequency, TF over GST control) | binding signal (FEV): 1.16 fold enrichment (6-mer frequency, TF over GST control) | binding signal (ETV5): 1.23 fold enrichment (6-mer frequency, TF over GST control) | binding signal (HSF1): 1.36 fold enrichment (6-mer frequency, TF over GST control) | binding signal (SPIC): 1.21 fold enrichment (6-mer frequency, TF over GST control) | binding signal (ELF4): 1.22 fold enrichment (6-mer frequency, TF over GST control) | binding signal (ELK4): 1.11 fold enrichment (6-mer frequency, TF over GST control) | binding signal (ETV2): 1.31 fold enrichment (6-mer frequency, TF over GST control) | binding signal (ELF3): 1.19 fold enrichment (6-mer frequency, TF over GST control) | binding signal (CRX): 1.59 fold enrichment (6-mer frequency, TF over GST control) | binding signal (ETV1): 1.3 fold enrichment (6-mer frequency, TF over GST control)
